Test results from the supplement of paper PMC10849652.
The full data set covers some 7,900 targets. This sample favours those with a hit. About 0.6% of all pairs of compound and target were hits. Unmarked numbers belong to inactive results.

Legend:
Test in all cases: log2 fold change, soluble protein after heating vs DMSO (PISA); higher = thermal stabilisation; K562 cells, 10 uM, 30 min; active = over 0.2 and 3.5 SD of the protein, either way, in both replicates (recomputed)
[1] = compound: COC1=CC=C(C=C1)CN2C=CC3=C2C=C(C=C3)C(=O)NO
Summary of the method: (§1)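 K562 cells (2×10^6 cells/mL) were treated with 10 μM compound for 30 min, and aliquots were heated for 3 min over 48°C-58°C. Pooled aliquots were extracted in PBS with 0.5% NP-40 at 4°C, and the supernatant after 21,000xg for 90 min was measured by TMTpro 16plex LC-MS/MS with channel sums equalised. Reported thermal stability, relative to control samples and from duplicates, is a log2 fold change.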

filanesib = compound: CON(C)C(=O)N1N=C(c2cc(F)ccc2F)S[C@@]1(CCCN)c1ccccc1 [filanesib]
Summary of the method: as §1

zotarolimus = compound: CO[C@H]1C[C@@H]2CC[C@@H](C)[C@@](O)(O2)C(=O)C(=O)N2CCCC[C@H]2C(=O)O[C@H]([C@H](C)C[C@@H]2CC[C@H](n3cnnn3)[C@H](OC)C2)CC(=O)[C@H](C)/C=C(\C)[C@@H](O)[C@@H](OC)C(=O)[C@H](C)C[C@H](C)/C=C/C=C/C=C/1C [zotarolimus]
Summary of the method: as §1

alisertib = compound: COc1cc(Nc2ncc3c(n2)-c2ccc(Cl)cc2C(c2c(F)cccc2OC)=NC3)ccc1C(=O)O [alisertib]
Summary of the method: as §1

[2] = compound: COc1cc2nc(-c3cc(F)ccc3O)nc(N[C@@H]3CNC[C@H]3C(C)(C)O)c2cc1OC
Summary of the method: as §1

gefitinib = compound: COc1cc2ncnc(Nc3ccc(F)c(Cl)c3)c2cc1OCCCN1CCOCC1 [gefitinib]
Summary of the method: as §1

[3] = compound: COc1cccc2cc(-c3nc([C@H]4CC[C@H](C(=O)O)CC4)n4ncnc(N)c34)[nH]c12
Summary of the method: as §1

lapatinib = compound: CS(=O)(=O)CCNCc1ccc(-c2ccc3ncnc(Nc4ccc(OCc5cccc(F)c5)c(Cl)c4)c3c2)o1 [lapatinib]
Summary of the method: as §1

pictilisib = compound: CS(=O)(=O)N1CCN(Cc2cc3nc(-c4cccc5[nH]ncc45)nc(N4CCOCC4)c3s2)CC1 [pictilisib]
Summary of the method: as §1

idasanutlin = compound: COc1cc(C(=O)O)ccc1NC(=O)[C@@H]1N[C@@H](CC(C)(C)C)[C@](C#N)(c2ccc(Cl)cc2F)[C@H]1c1cccc(Cl)c1F [idasanutlin]
Summary of the method: as §1

Sequence of UniProt Q14746 (Q14746 whole entry, looked up): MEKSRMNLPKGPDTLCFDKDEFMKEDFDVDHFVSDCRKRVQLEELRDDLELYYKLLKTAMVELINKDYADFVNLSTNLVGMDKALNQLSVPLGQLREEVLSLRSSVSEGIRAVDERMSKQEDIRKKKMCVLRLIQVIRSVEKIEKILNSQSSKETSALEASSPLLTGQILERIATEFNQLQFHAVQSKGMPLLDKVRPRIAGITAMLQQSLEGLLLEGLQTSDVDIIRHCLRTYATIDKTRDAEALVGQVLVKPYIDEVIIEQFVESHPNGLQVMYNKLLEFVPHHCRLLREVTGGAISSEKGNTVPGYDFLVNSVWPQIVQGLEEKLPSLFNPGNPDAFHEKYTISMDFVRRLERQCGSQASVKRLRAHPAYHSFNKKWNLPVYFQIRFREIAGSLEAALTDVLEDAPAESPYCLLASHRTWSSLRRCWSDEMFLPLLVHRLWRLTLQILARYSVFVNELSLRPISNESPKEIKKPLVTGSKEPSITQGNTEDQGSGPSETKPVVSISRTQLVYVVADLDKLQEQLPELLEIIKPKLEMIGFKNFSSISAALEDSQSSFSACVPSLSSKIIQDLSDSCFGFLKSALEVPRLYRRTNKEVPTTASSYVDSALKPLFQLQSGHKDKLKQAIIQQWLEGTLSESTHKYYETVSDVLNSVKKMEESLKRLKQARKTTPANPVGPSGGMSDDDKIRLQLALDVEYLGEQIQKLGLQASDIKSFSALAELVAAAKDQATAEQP
Sequence of UniProt Q8N4S0 (Q8N4S0 whole entry, looked up): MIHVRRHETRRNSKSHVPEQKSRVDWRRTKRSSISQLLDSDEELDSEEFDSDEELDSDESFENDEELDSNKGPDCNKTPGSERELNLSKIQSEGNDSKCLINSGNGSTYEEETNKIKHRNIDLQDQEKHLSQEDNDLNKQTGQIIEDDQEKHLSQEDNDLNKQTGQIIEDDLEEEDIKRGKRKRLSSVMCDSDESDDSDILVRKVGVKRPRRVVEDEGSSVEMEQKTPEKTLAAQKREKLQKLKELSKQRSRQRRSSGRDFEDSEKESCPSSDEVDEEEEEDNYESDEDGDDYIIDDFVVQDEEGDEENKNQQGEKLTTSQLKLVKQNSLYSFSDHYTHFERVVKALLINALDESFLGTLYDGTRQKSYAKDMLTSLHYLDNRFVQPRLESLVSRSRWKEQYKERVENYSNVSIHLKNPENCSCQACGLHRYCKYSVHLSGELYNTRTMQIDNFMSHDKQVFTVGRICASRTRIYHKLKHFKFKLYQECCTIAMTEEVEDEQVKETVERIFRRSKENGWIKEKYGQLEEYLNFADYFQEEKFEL
Sequence of UniProt Q9BSQ5 (Q9BSQ5 whole entry, looked up): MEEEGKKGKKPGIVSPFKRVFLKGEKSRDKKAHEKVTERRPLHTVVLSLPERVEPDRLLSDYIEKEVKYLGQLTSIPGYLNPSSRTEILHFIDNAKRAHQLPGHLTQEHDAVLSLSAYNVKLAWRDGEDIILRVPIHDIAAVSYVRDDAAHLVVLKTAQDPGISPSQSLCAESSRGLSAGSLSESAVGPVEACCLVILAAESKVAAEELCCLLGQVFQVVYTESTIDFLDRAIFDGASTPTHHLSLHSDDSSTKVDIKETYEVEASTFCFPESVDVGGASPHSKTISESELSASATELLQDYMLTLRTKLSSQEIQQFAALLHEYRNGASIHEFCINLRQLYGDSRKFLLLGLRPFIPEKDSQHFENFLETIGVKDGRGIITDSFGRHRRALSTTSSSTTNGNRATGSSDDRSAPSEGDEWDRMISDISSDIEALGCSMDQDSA
Sequence of UniProt Q9UBY8 (Q9UBY8 whole entry, looked up): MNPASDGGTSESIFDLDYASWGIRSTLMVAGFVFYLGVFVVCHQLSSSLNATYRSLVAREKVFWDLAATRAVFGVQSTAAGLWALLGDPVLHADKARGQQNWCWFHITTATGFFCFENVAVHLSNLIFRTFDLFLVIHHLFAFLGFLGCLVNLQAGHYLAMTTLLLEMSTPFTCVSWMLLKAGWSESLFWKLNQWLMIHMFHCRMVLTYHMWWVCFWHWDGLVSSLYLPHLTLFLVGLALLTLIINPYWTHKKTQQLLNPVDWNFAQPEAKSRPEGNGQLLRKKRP
Sequence of UniProt Q9H9S4 (Q9H9S4 whole entry, looked up): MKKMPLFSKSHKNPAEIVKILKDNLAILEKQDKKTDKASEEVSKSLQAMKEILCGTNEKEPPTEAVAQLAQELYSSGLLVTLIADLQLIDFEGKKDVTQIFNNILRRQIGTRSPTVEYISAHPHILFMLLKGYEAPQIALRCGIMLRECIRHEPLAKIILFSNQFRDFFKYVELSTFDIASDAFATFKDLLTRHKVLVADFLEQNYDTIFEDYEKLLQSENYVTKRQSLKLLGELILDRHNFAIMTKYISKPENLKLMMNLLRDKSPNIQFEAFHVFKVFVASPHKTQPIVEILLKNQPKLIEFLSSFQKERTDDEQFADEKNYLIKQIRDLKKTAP
Sequence of UniProt Q9UHN6 (Q9UHN6 whole entry, looked up): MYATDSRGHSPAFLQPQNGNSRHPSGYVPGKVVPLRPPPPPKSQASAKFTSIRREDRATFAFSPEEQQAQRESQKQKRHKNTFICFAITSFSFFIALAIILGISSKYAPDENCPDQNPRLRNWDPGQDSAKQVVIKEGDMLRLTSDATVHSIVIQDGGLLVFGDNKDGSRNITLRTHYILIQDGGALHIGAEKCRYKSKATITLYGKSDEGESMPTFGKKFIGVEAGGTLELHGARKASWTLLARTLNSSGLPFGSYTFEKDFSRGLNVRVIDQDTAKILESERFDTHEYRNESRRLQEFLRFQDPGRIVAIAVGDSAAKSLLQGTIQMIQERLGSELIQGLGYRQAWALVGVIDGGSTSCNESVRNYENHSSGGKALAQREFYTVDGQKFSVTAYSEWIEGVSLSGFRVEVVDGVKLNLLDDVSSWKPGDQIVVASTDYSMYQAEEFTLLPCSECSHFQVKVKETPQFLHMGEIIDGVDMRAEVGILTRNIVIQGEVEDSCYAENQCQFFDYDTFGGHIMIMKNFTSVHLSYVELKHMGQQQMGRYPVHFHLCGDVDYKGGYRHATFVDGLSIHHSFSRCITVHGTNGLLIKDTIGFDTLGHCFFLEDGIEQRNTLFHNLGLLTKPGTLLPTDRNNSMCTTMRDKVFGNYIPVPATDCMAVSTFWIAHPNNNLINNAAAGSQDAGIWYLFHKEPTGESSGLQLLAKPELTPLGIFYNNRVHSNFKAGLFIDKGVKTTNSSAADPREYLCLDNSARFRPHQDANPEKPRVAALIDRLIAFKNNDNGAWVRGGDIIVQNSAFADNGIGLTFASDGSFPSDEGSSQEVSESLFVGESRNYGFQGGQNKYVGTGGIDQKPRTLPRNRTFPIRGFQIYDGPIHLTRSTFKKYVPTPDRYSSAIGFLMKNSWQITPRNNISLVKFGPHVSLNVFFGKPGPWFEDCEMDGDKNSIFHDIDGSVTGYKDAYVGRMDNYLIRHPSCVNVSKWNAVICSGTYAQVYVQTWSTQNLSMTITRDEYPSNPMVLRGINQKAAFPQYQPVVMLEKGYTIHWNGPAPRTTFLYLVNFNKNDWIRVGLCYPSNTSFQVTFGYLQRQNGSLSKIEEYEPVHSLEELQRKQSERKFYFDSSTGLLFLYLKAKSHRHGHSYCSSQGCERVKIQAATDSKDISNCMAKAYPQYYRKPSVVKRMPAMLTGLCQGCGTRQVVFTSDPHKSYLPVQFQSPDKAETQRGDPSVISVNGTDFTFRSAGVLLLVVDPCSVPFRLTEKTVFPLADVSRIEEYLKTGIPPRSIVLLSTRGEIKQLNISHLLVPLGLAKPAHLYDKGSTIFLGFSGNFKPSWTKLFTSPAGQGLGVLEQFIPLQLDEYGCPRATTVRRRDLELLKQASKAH
Sequence of UniProt Q53ET0 (Q53ET0 whole entry, looked up): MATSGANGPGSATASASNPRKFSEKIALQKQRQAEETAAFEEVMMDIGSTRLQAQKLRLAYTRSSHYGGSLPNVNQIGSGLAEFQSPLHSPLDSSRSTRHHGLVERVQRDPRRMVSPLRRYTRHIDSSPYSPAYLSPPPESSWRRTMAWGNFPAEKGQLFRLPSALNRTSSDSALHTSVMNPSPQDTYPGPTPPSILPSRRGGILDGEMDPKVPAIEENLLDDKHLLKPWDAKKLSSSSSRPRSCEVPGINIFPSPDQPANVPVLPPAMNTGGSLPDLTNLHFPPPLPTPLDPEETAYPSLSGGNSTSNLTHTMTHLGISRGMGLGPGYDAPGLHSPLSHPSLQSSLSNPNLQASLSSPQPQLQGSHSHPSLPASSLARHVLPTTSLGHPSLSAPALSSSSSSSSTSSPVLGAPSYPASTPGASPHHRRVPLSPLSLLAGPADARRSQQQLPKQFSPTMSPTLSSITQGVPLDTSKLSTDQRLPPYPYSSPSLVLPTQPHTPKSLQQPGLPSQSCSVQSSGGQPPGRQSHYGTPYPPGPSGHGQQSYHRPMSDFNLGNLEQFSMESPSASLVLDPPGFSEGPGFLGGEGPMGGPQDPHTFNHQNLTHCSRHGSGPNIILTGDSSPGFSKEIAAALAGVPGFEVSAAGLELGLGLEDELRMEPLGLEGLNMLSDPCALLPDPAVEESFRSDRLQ
Sequence of UniProt Q96G28 (Q96G28 whole entry, looked up): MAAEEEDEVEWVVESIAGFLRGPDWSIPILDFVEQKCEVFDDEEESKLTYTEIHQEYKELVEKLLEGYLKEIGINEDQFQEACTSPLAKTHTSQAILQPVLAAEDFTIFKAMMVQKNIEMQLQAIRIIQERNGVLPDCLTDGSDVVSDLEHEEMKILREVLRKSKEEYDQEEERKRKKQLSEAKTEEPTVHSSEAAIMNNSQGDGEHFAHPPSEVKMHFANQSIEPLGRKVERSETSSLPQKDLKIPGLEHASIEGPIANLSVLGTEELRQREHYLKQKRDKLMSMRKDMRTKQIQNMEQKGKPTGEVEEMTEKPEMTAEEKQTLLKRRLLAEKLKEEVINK
Sequence of UniProt Q7Z4R8 (Q7Z4R8 whole entry, looked up): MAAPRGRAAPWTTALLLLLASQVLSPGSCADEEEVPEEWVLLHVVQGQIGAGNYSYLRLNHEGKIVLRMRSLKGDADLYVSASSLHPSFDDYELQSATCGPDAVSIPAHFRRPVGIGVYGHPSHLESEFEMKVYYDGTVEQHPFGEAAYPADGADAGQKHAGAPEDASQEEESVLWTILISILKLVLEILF

Target	log2 fold change [1]	log2 fold change (filanesib)	log2 fold change (zotarolimus)	log2 fold change (alisertib)	log2 fold change [2]	log2 fold change (gefitinib)	log2 fold change [3]	log2 fold change (lapatinib)	log2 fold change (pictilisib)	log2 fold change (idasanutlin)
CCDC57 (UniProt Q2TAC2)	0.006	0.01	-0.081	0.013	-0.008	0.009	0.063	0.07	–	–
CCM2 isoform 2 (UniProt Q9BSQ5)	-0.093	0.026	0.057	-0.04	0.154	–	0.056	0.006	0.022	–
CEP128 (UniProt Q6ZU80)	-0.269	0.031	-0.101	0.677 (active)	0.076	–	-0.381	-0.198	–	-0.103
CFAP36 isoform 2 (UniProt Q96G28)	0.12	0.055	0.162	-0.049	0.001	–	0.019	0.082	0.241	-0.02
COG2 (UniProt Q14746)	-0.006	0.25	-0.048	0.58	–	-0.187	0.631 (active)	–	–	-0.053
C19orf54 (UniProt Q5BKX5)	-0.025	-0.278	0.024	–	0.123	–	–	-0.125	0.053	-0.094
CAV2 (UniProt P51636)	-0.046	0.131	–	-0.083	-0.011	0.137	0.026	-0.018	0.031	0
CCNC (UniProt P24863)	-0.198	0.013	-0.026	-0.036	–	–	0.013	–	0.079	-0.156
CCDC167 (UniProt Q9P0B6)	-0.054	-0.024	-0.027	-0.068	-0.148	-0.021	-0.105	0.016	0.047	–
CSNK1A1 (UniProt P48729)	0.147	0.08	0.024	–	-0.214	-0.106	-0.036	0.019	0.024	0.094
CDK8 (UniProt P49336)	0.03	0.008	-0.044	-0.137	-0.105	–	-0.005	-0.047	0.038	-0.136
CRTC2 (UniProt Q53ET0)	-0.004	-0.019	–	0	-0.509 (active)	-0.056	0.066	0.079	–	0.086
CCDC82 (UniProt Q8N4S0)	-0.356	–	0.013	0.034	-0.013	0.052	-0.102	0.043	–	0
CASP10 isoform 4 (UniProt Q92851)	0.012	0.078	0.062	0.009	-0.089	-0.036	-0.128	-0.047	0.079	-0.049
CAB39L (UniProt Q9H9S4)	-0.063	-0.07	–	–	0.07	–	–	0.057	0.029	-0.052
C9orf64 (UniProt Q5T6V5)	0.07	-0.091	0.038	0.078	-0.079	-0.062	-0.022	0.043	-0.055	-0.062
CERT isoform 3 (UniProt Q9Y5P4)	-0.025	0.001	0.2	-0.064	-0.201	0.157	-0.004	0.247	0.186	-0.145
COPS3 isoform 2 (UniProt Q9UNS2)	-0.144	0.157	–	-0.008	0.321	0.005	0.083	-0.211	0.128	0.138
CASTOR2 (UniProt A6NHX0)	0.04	-0.042	-0.038	-0.08	0.194	-0.053	0.063	-0.108	-0.042	0.027

Target	log2 fold change [1]	log2 fold change (filanesib)	log2 fold change (zotarolimus)	log2 fold change (alisertib)	log2 fold change [2]	log2 fold change (gefitinib)	log2 fold change [3]	log2 fold change (lapatinib)	log2 fold change (pictilisib)	log2 fold change (idasanutlin)
CENPE (UniProt Q02224)	-0.355	0.445	0.288	–	-0.068	–	–	0.024	0.048	-0.407
COX17 (UniProt Q14061)	0.183	-0.059	0.034	-0.112	–	-0.055	0.02	–	0.092	0.059
CASP8 isoform 9 (UniProt Q14790)	-0.087	-0.017	–	-0.107	0.023	-0.153	0.044	-0.028	0.127	-0.086
CRTC1 isoform 2 (UniProt Q6UUV9)	-0.39 (active)	-0.002	–	–	0.138	–	–	0.028	-0.013	-0.021
C6orf120 (UniProt Q7Z4R8)	0.003	-0.053	–	–	-0.135	-0.008	–	-0.114	–	–
CDC42BPB (UniProt Q9Y5S2)	-0.062	0.147	0.089	-0.1	-0.371	-0.07	0.071	-0.009	0.025	0.062
CIR1 (UniProt Q86X95)	-0.022	0.247	-0.064	-0.081	-0.019	–	-0.024	0.078	-0.365	0.161
CRLS1 (UniProt Q9UJA2)	0.044	-0.125	0.005	-0.071	-0.229	0.021	0.075	0.046	-0.029	–
CPT2 (UniProt P23786)	0.114	-0.207	0.798 (active)	-0.067	-0.199	0.343	-0.005	0.058	0.57	0.806 (active)
CLN8 (UniProt Q9UBY8)	–	0.068	0.13	0.04	-0.019	0.075	-0.015	0.012	–	-0.145
CKS2 (UniProt P33552)	–	–	–	-0.029	0.184	0.093	0.14	-0.036	-0.666	0.193
CAD (UniProt H7BZB3)	–	–	–	–	–	–	–	–	–	-0.006
CFAP47 (UniProt Q6ZTR5)	–	–	–	–	0.031	–	–	-0.106	–	-0.496
CLN3 (UniProt Q13286)	0.008	–	-0.1	0	0.08	-0.028	0.139	-0.059	–	–
CEMIP2 (UniProt Q9UHN6)	-0.018	–	0.008	0.202	0.121	0.072	0.135	0.026	0.097	0.021
CLINT1 (UniProt Q14677)	-0.371	–	0.263	-0.137	–	0.077	-0.055	–	–	-0.012
CCNL1 (UniProt Q9UK58)	–	–	–	0.119	–	–	0.167	–	–	–
C5orf30 (UniProt Q96GV9)	–	–	–	–	-0.094	–	–	-0.21	–	0.022
COMMD3-BMI1 (UniProt R4GMX3)	–	-0.08	-0.12	–	0.519 (active)	-0.029	–	-0.445	0.135	0.093
